Screening data (PubChem BioAssay)
Lassa entry inh – inhibitors of Lassa virus binding or cell entry; Lassa virus pseudotype entry inhibition, cell reporter; Potency, µM (highest dose often 37.9 µM), for the others: top-dose activity change, negative = inhibition, most hits filed as inhibitors; 300,000 tested, 1.2% active; AID 540256; calls by dose curve; tested in HEK293 cells; further: potency means the concentration at half of the fitted maximal effect; nearly all actives have a fitted effect of over 50% in size
FBPA Giardia inh – inhibitors of Giardia lamblia fructose-1,6-bisphosphate aldolase. A8B2U2. Potency, µM (series often up to 59.6 µM), inactives show at the top dose activity, negative = inhibition, usual class: inhibitors. 290,000 tested, 0.71% active. AID 2451. purified Giardia FBPA; further: potency means the concentration at half of the fitted maximal effect; nearly all actives have a fitted effect of over 55% in size
Target sequence (A8B2U2 whole entry, looked up): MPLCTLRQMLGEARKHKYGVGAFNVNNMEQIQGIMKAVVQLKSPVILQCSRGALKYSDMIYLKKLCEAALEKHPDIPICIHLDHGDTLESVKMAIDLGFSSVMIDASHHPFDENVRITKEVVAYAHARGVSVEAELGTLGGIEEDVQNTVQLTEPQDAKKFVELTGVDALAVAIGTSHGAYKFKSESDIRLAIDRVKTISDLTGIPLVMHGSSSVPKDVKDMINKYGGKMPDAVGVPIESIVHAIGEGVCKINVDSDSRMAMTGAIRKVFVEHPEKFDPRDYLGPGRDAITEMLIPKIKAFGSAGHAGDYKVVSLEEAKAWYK
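40 nM FBPA preincubated 10 min at RT with compound (up to 57.5 uM final), then substrate plus GAPDH/TPI/NAD/arsenate coupling and diaphorase/resazurin added. Fluorescence read after 20 min at RT, 525/598 nm.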
HCMV inh – inhibitors of human cytomegalovirus. HFF cells, HCMV-luciferase reporter, 72 h; active compounds read low. activity change, negative = inhibition, % at 57.5 µM. 410,000 tested, 4.5% active. AID 1259415; in the data active means activity change below about -60%; inconclusive means no clear call, values can overlap the other calls; inactive means above about -39%
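Luciferase read-out from HCMV-luciferase-infected HFFs (MOI 1 PFU/cell) 72 h post infection at 37C; compounds added after 16 h cell attachment; activity normalized between buffer-only basal and Salinomycin (10uM) inhibitor controls.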
HCV inhibitor – HCV inhibition | Huh7.5.1 HCVcc-Cre infection, luciferase reporter, 44 h | Potency, µM (highest dose often 41.8 µM), without a hit: top-dose activity change, negative = inhibition, most hits filed as inhibitors | 340,000 tested, 3.4% active; further: potency means the concentration at half of the fitted maximal effect
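A cell-based infection assay in which seeded cells (1,000 per well) receive test compound after 4 h, are inoculated with HCVcc-Cre at approximately 0.5 moi, and are incubated 44 h before luminescence detection.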
FMDV inh – blocks foot and mouth disease virus. FMDV antiviral cell-based qHTS. Potency, µM (titrated, usually from 57.9 µM), for the others: at the top dose activity change, negative = inhibition, hits mostly inhibitors. 410,000 tested, 1.2% active. AID 1159524; calls by dose curve; tested in HEK293T cells; further: read-out not given here; potency means the concentration at half of the fitted maximal effect; nearly all actives have a fitted effect of over 45% in size
MARV entry inh – blocks Marburg virus binding to or entry into cells. AID 540276. 300,000 tested, 1.8% active. Marburg virus pseudotyped entry inhibition, cell reporter. Potency, µM (highest dose often 37.8 µM), for the others: at the highest dose activity change, negative = inhibition, actives largely listed as inhibitors; calls by dose curve; tested in HEK293 cells; further: potency means the concentration at half of the fitted maximal effect
Starred values were filed as active, the others as inactive; ? = inconclusive; · = no result shown; ! = not active in a repeat; [ ] = another dose, or the depositor's remark. Shown are actives, neighbours in structure and some others; about 8.3% of the full set was active somewhere. Unless noted, the call rests on the fitted dose curve; in most records, active means well fitted curve in the direction sought with a large enough effect; inconclusive means small, poorly fitted or top-dose-only effect, or another doubt; inactive means no such curve, though single readings can be large; an effect the other way counts as inactive or inconclusive. On the % scale 0 is the no-effect control and ±100 the full control effect.

SMILES | Lassa entry inh | FBPA Giardia inh | HCMV inh | HCV inhibitor | FMDV inh | MARV entry inh
Cc1ccc(C)c(N2CCN(CCCc3ccccc3)CC2)c1 | · | -25% | 7 | ? | -31% | ·
Cc1nn(Cc2ccc(Cl)cc2Cl)c(C)c1NC(=O)C1C2CCC(O2)C1C(=O)O (stereo unspecified) | 5% | 1% | -64* | ? | ? | -24%[46.1 µM]
Cc1ccc(S(=O)(=O)NCCC(=O)N2CCN(Cc3ccccc3)CC2)cc1 | -1% | 9% | -6 | -8% | · | -7%
COc1ccccc1N1CCN(C(=O)C2CCC(Cn3c(=S)[nH]c4ccccc4c3=O)CC2)CC1 (stereo unspecified) | -24% | -2% | -24 | ? | ? | ?
CN(Cc1ccccc1F)c1nc(-c2cccnc2)nc2ccccc12 | ? | 5% | -6 | ? | ? | ?
CN1CCN(C(=O)c2cccc(-c3cc(O)c4ncccc4c3)c2)CC1 | · | · | -21 | · | -6% | ·
CCOc1ccccc1CNCc1c(C(=O)O)n(Cc2ccc(F)cc2)c2cc(C)ccc12 | ? | · | 11 | · | -10% | ·
CCC(c1nnc(SCC(=O)Nc2ccc(Cl)cc2C(F)(F)F)n1C1CCCCC1)N(C)C (stereo unspecified) | 13µM* | 4% | -36 | 1% | -10% | ?
O=C(NCc1ccccc1)c1cccc(COc2ccc(Cl)cc2)c1 | ? | -1% | 91 | ? | 10% | ?
Cc1cc(C)n2nc(SCC(=O)N3CC(C)CC(C)C3)nc2n1 (stereo unspecified) | -6% | · | -65* | -10% | -15% | 5%
CCc1nn(CCCC(=O)NCc2ccccc2C)c(=O)c2cc3occc3n12 | 2%[46.1 µM] | · | -36 | ? | -3% | 8%[46.1 µM]
CC1=NN(c2ccccc2)C(=O)/C1=C/C=C/c1ccc(N(C)C)cc1 | · | -28% | 7 | -21% | ? | ·
N#Cc1ccccc1-c1cncnc1NCc1cccnc1 | · | 1% | · | · | 12% | ·
Fc1ccc(-n2nnc(-c3cccnc3)n2)cc1 | · | 8% | 49 | 1% | 72% | ·
COc1ccc(-c2nc3cc(NC(=O)Cc4ccc(OC)c(OC)c4)ccc3o2)cc1 | -20% | -3% | -76* | 7.1µM* | ? | ?
CCCn1c(=N)n(CC(O)COc2ccc(C)cc2)c2ccccc21 (stereo unspecified) | ? | 0% | -6 | ? | ? | ?
CCOC(=O)c1[nH]c2ccc(OC)cc2c1NC(=S)N1CCN(c2cccc(C)c2C)CC1 | ? | -18% | -12 | 10µM* | 0% | 2.2µM*
O=C(c1ccco1)N1CCC2(CCCN(c3ccncc3)C2)CC1 | · | 3% | · | · | -24% | ·
COc1ccc(-c2cc(C(=O)OCC(=O)NC3CC3)c3ccccc3n2)cc1 | · | · | 0 | ? | 13% | ·
Cc1[nH]c2ccccc2c1SCc1nnc(SCc2ccc(Cl)cc2)n1C | ? | -3% | -12 | 11µM* | 1% | ?
CC(C)c1cc(C(=O)N2CCCC(CCC(=O)N3CCN(c4ccccn4)CC3)C2)no1 (stereo unspecified) | 6% | 0% | -62* | ? | ? | -20%[46.1 µM]
O=C(COc1cc(F)ccc1[N+](=O)[O-])Nc1cc(S(=O)(=O)N2CCCC2)ccc1Cl | -6% | · | -26 | 14µM* | -28% | -7%
CCCCOc1ccc(Br)cc1/C(C)=N/NC1=NCCN1 | 11µM* | 0% | -100* | 3.2µM* | 14µM* | 10µM*
CN(Cc1cccc(Cl)c1Cl)C(=O)c1ccccc1SCC(=O)N1CCCC1 | -23% | · | -5 | 22µM* | 2% | ?
COC(=O)C1=C(C)N(Cc2ccc(C)cc2)C(=O)/C1=C\c1ccc(O)c(OC)c1 | ? | -27% | 119 | -6% | ? | ?
SMILES | Lassa entry inh | FBPA Giardia inh | HCMV inh | HCV inhibitor | FMDV inh | MARV entry inh
COc1ccc(C)cc1NC(=O)COC(=O)C1COc2ccccc2O1 (stereo unspecified) | · | · | -92* | 0% | -7% | ·
CCOC(=O)c1cc(-c2ccc(F)cc2)n(CCC(=O)NC2CCN(Cc3ccccc3)CC2)c1C | ? | 0% | -20 | 4µM* | -8% | ?
CN1CCC(OC(c2ccccc2)c2ccc(Cl)cc2)C1 (stereo unspecified) | ? | · | -38 | ? | -12% | 7.1µM*
CCOC(=O)c1cc(-c2ccc(N3CCOCC3)cc2)nn1-c1ccc(F)cc1F | ? | -4% | 35 | 11µM* | -21% | -29%
CCOc1ccccc1NC(=O)CC(c1ccc(F)cc1)N1Cc2ccccc2C1=O (stereo unspecified) | -16%[46.1 µM] | · | -36 | · | -10% | ·
Cc1cc(NCCCn2ccnc2)n2ncc(-c3ccccc3)c2n1 | 4.5µM* | 4% | · | -22% | -4% | ?
C=CCn1c(CCC(O)COCCCCC)n[nH]c1=S (stereo unspecified) | 6% | ? | -97* | 2% | -11% | 16%
COC(=O)c1sc(N)c(C(=O)OC)c1Cn1ncc(Cl)c(Cl)c1=O | ? | -10% | 46 | 11µM* | ? | ?
O=C(C1CCN(Cc2cccs2)CC1)N1CCN(Cc2ccc3c(c2)OCO3)CC1 | 0% | ? | -104* | ? | -21% | ?
CCOc1ccc(NC(=O)c2ccc3c(=O)n4c(nc3c2)CCCCC4)cc1 | -2%[46.1 µM] | · | -63*! | 11µM* | ? | -2%[46.1 µM]
Cc1ccc(Cl)cc1NC(=O)C1CCCN(S(=O)(=O)c2c(C)noc2/C=C/N(C)C)C1 (stereo unspecified) | 0%[46.1 µM] | · | -9 | · | -20% | -4%[46.1 µM]
Cc1c(C(=O)c2no[n+]([O-])c2C(=O)c2cnn(C)c2C)cnn1C | 2% | ? | -107* | ? | 40µM* | -2%
O=C(COC(=O)C1=COCCO1)NCc1ccc(Cl)cc1Cl | · | · | -61* | · | -10% | ·
O=C1/C(=C/c2cccnc2)SC(=S)N1CCc1ccccc1 | · | 0% | -71* | 13% | 30% | ·
CCCCC(=O)OC1=C(C(=O)c2ccccc2)N(CC)S(=O)(=O)c2ccccc21 | -11%[46.1 µM] | · | ? | · | -25% | ?
Cc1ccc(OCC(=O)Nc2cc(-c3cccc(C)c3)nn2-c2ccccc2)cc1 | 7%[46.1 µM] | · | 88 | · | 17% | ·
O=C(NCCc1ccc(Cl)cc1)C1CCC(=O)N(C2CCCCCC2)C1 (stereo unspecified) | 5%[46.1 µM] | -2% | -61* | 1% | -6% | -6%[46.1 µM]
COc1ccccc1-c1nc2c(c(SCC(=O)Nc3ccccc3F)n1)Cc1c(CO)cnc(C)c1O2 | 1%[46.1 µM] | · | -20 | · | -21% | ·
CNC(CC(=O)O)C(=O)O (stereo unspecified) | · | 5% | · | · | -7% | ·
